Data: PubChem BioAssay (EPA / NIEHS)
Where “and” joins values, the source holds several entries; their conditions need not be identical. Equal entries are not always repeated. Records with an inconclusive call do not appear. Some structures have more than one record in an assay (separate samples or runs), and their calls can disagree. Calls of active or inactive are those of the source. The calls were made as follows, unless noted: active = hit-call score of the fitted dose curve at least 0.9, where 1 is the maximum; inactive = score below 0.9.

Legend:
[1] = target: human Thyroid Receptor alpha (THRa1), THRA (gene 7067) (UniProt P10827); experiment: ATG_THRa1_TRANS: Attagene TRANS-FACTORIAL HepG2 Assay for human Thyroid Receptor alpha (THRa1) (AID 2283014; active = hit-call score of the fitted dose curve at least 0.9, where 1 is the maximum)
Outline: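 Transient HepG2 transfection, NR-Gal4 chimera driving GAL4-UAS reporters; 24 h compound exposure; total RNA, oligo(dT) RT, PCR, fluorescent primer extension, capillary electrophoresis. Upward direction vs DMSO control.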

[2] = read-out: E-selectin (Homo sapiens) (UniProt P16581); experiment: BSK_3C_Eselectin: BioMAP Diversity Plus: 3C Assay for Eselectin Biomarker Activity (AID 2283015); details: primary human endothelial cells (HUVEC); actives raise or lower the signal
Outline: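 HUVEC, 3C stimulation; compound exposure 24 h; E-selectin by ELISA; gain- or loss-of-signal fitted bidirectionally vs DMSO baseline.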

[3] = read-out: Interleukin-1 alpha (IL1a), IL1A (gene 3552); experiment: BSK_BE3C_IL1a: BioMAP Diversity Plus: BE3C Assay for Interleukin-1 alpha (IL1a) Biomarker Activity (AID 2283016); details: primary human bronchial epithelial cells; actives raise or lower the signal
Outline: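 Cultures of primary human bronchial epithelial cells receive test chemical. After 24 h, IL-1a is quantified by ELISA, while parallel wells are fixed in TCA and SRB-stained for total protein. Changes in either direction are fitted relative to DMSO.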

[4] = read-out: Monocyte Chemoattractant Protein-1 (MCP1), CCL2 (gene 6347); experiment: BSK_3C_MCP1: BioMAP Diversity Plus: 3C Assay for Monocyte Chemoattractant Protein-1 (MCP1) Biomarker Activity (AID 2283017); details: primary human endothelial cells (HUVEC); actives raise or lower the signal
Outline: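 HUVEC, 3C system; 24 h chemical exposure; MCP-1 by ELISA; bidirectional curve fit vs DMSO baseline.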

[5] = read-out: Monocyte Chemoattractant Protein-1 (MCP1), CCL2 (gene 6347); experiment: BSK_4H_MCP1: BioMAP Diversity Plus: 4H Assay for Monocyte Chemoattractant Protein-1 (MCP1) Biomarker Activity (AID 2283018); details: primary human endothelial cells (HUVEC); actives raise or lower the signal
Outline: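 Readout: MCP-1 ELISA on compound-treated HUVEC, sampled 24 h post-dosing. Baseline and negative control DMSO; bidirectional fit. Overt toxicity checked alongside by sulforhodamine B protein staining at time of biomarker measurement.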

[6] = read-out: Human Leukocyte Antigen - DR isotype (HLADR), HLA-DRA (gene 3122); experiment: BSK_3C_HLADR: BioMAP Diversity Plus: 3C Assay for Human Leukocyte Antigen - DR isotype (HLADR) Biomarker Activity (AID 2283019); details: primary human endothelial cells (HUVEC); actives raise or lower the signal
Outline: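 HUVEC, 3C stimulation, 24 h post-dose; HLA-DR by ELISA; bidirectional curve fit vs DMSO baseline; gain or loss of signal scored.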

[7] = read-out: Interleukin-8 (IL8), CXCL8 (gene 3576); experiment: BSK_3C_IL8: BioMAP Diversity Plus: 3C Assay for Interleukin-8 (IL8) Biomarker Activity (AID 2283020); details: primary human endothelial cells (HUVEC); actives raise or lower the signal
Outline: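 Human vascular endothelial cells (umbilical vein) in the 3C system; IL-8 level detected by ELISA at 24 h post-dose, with DMSO as baseline.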

[8] = target: human Vitamin D Receptor (VDR), VDR (gene 7421) (UniProt P11473); experiment: ATG_VDR_TRANS: Attagene TRANS-FACTORIAL HepG2 Assay for human Vitamin D Receptor (VDR) (AID 2283022; active = hit-call score of the fitted dose curve at least 0.9, where 1 is the maximum)
Outline: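 RT-PCR/capillary electrophoresis read-out of reporter mRNA induction in transiently transfected HepG2; 24 h dosing; chimeric NR-Gal4 (TRANS format); gain-of-signal fit against DMSO baseline.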

[9] = target: human Retinoid X Receptor beta (RXRb), RXRB (gene 6257) (UniProt P28702); experiment: ATG_RXRb_TRANS: Attagene TRANS-FACTORIAL HepG2 Assay for human Retinoid X Receptor beta (RXRb) (AID 2283013; active = hit-call score of the fitted dose curve at least 0.9, where 1 is the maximum)
Outline: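 Multiplexed TRANS reporter assay in HepG2; 24 h dosing; reporter mRNA by RT-PCR/CE fluorescence; gain-of-signal relative to DMSO.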

[10] = read-out: Monokine induced gamma interferon (MIG), CXCL9 (gene 4283); experiment: BSK_3C_MIG: BioMAP Diversity Plus: 3C Assay for Monokine induced gamma interferon (MIG) Biomarker Activity (AID 2283021); details: primary human endothelial cells (HUVEC); actives raise or lower the signal;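 as to AC50: MIG protein level measured by immunoassay in the treated endothelial cultures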
Outline: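 After 24 h of treatment, human umbilical vein endothelial cultures (3C system) had their MIG biomarker level determined by ELISA, with DMSO serving as negative control.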

Measured: AC50

Chain of E-selectin (Homo sapiens) (P16581 whole entry, looked up): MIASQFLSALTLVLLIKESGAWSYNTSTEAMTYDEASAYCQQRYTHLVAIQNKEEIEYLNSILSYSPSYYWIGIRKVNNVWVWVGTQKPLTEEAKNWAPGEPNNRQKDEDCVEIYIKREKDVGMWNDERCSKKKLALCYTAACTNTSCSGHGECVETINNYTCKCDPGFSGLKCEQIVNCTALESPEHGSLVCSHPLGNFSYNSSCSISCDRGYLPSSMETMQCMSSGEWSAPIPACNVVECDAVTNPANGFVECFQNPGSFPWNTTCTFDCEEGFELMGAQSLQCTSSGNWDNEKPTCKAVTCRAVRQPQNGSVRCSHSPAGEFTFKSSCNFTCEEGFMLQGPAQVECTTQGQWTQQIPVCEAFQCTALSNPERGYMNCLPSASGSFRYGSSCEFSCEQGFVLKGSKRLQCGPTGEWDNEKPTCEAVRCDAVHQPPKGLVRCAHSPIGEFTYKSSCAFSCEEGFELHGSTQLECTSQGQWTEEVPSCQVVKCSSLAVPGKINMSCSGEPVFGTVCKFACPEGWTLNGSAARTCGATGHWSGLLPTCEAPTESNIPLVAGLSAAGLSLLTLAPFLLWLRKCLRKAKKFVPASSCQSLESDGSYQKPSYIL
Chain of human Vitamin D Receptor (VDR), VDR (gene 7421) (P11473 whole entry, looked up, the tested form may be a part): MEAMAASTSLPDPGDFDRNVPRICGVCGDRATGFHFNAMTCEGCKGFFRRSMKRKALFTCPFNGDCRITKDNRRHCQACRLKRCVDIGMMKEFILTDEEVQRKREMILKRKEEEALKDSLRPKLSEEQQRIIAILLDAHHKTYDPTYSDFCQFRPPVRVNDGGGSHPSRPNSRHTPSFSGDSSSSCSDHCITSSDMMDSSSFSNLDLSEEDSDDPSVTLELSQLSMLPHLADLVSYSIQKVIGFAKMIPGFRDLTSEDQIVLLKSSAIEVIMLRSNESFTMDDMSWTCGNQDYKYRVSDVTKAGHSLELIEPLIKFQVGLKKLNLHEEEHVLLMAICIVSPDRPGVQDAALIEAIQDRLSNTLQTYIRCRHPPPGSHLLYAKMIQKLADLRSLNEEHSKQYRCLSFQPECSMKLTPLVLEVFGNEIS
Chain of human Thyroid Receptor alpha (THRa1), THRA (gene 7067) (P10827 whole entry, looked up, the tested form may be a part): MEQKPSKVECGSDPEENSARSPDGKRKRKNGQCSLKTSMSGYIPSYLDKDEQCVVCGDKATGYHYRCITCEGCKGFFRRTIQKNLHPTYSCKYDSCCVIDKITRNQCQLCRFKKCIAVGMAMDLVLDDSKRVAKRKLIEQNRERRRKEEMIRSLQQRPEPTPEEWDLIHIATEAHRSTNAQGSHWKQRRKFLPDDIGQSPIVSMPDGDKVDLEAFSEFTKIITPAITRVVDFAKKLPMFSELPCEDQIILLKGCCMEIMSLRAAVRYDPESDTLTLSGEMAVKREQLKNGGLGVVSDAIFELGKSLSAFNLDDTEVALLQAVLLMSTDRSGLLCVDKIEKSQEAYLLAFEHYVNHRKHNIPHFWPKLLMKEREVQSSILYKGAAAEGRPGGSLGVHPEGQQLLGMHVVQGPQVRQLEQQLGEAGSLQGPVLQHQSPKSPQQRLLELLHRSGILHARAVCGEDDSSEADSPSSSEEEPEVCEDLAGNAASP
Chain of human Retinoid X Receptor beta (RXRb), RXRB (gene 6257) (P28702 whole entry, looked up): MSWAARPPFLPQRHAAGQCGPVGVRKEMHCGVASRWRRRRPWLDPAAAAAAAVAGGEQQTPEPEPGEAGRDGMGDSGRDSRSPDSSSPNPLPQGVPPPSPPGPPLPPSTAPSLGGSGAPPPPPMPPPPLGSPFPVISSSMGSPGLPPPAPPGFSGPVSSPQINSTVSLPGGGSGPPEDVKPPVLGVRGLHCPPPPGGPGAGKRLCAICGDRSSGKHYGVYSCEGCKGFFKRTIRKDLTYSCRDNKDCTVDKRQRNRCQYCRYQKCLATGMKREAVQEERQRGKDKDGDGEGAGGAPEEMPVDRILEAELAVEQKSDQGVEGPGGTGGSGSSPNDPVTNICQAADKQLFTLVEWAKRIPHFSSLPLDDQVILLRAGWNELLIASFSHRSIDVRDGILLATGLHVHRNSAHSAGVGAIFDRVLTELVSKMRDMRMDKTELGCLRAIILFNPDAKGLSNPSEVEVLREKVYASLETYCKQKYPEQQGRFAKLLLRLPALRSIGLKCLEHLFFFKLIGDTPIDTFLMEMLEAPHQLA

Cc1oc2c(NC(=O)c3c(Cl)cccc3Cl)cccc2c1C(C)(C)O
inactive: [1] | [4] | [5] | [7] | [8]
active: [2] 13 µM | [3] 23.6 µM | [6] 21.8 µM

CCCCCCCCN(C)CCCCCCCC
inactive: [1] | [2] | [3] | [4] | [5] | [6] | [7] | [8]

CN(C[C@@H](CC[N+]12CCC(C3CCCCC3)(CC1)CC2)c1ccc(Cl)c(Cl)c1)C(=O)c1cc(C(F)(F)F)cc(C(F)(F)F)c1
inactive: [9] | [1] | [8]
active: [2] 27.5 µM | [3] 27.6 µM | [4] 21.1 µM | [7] 24.3 µM

Cc1cccc2ccccc12
inactive: [1] | [2] | [3] | [4] | [6] | [7] | [10] | [8]

CC(C)(c1cc(Br)c(O)c(Br)c1)c1cc(Br)c(O)c(Br)c1
inactive: [1] | [8]
active: [2] 29 µM | [3] 5.72 µM | [4] 29.9 µM | [6] 27.2 µM | [7] 31.8 µM | [10] 37.1 µM

CCCCCCCC[Si](OCC)(OCC)OCC
active: [2] 17.5 µM | [4] 31.2 µM | [5] 29.5 µM | [7] 30 µM
inactive: [1] | [3] | [10] | [8]

CN(C)c1ccc(C(=C2C=CC(=[N+](C)C)C=C2)c2ccc(N(C)C)cc2)cc1
active: [2] 0.815 µM | [3] 2.36 µM | [4] 0.798 µM | [5] 0.66 µM | [6] 0.344 µM | [7] 5.53 µM
inactive: [1]

CO[C@H]1/C=C/O[C@@]2(C)Oc3c(C)c(O)c4c(O)c(c(/C=N/N5CCN(C)CC5)c(O)c4c3C2=O)NC(=O)/C(C)=C\C=C\[C@H](C)[C@H](O)[C@@H](C)[C@@H](O)[C@@H](C)[C@H](OC(C)=O)[C@@H]1C
inactive: [1] | [2] | [3] | [4] | [5] | [6] | [7] | [8]

O=c1[nH]sc2ccccc12
inactive: [9] | [1] | [8]
active: [2] 13.5 µM | [3] 27.7 µM | [4] 11.7 µM | [5] 11.6 µM | [7] 14.4 µM

c1ccc2ccccc2c1
inactive: [1] | [2] | [3] | [4] | [6] | [7] | [8]

CC1=CC(=O)/C(=C(/C)O)C(=O)O1
inactive: [1] | [2] | [3] | [4] | [5] | [6] | [7] | [8]

O=C(Nc1ccc(Cl)cc1)Nc1ccc(Cl)c(Cl)c1
active: [4] 3.28 µM | [5] 4.31 µM | [6] 1.68 µM | [7] 1.87 µM
inactive: [1] | [2] | [3] | [10]

CCCCCCCCCC(=O)O
inactive: [2] | [3] | [4] | [6] | [7] | [8]
active: [9] 30.2 µM and 68.3 µM

c1ccc(C[n+]2cccc3ccccc32)cc1
inactive: [1] | [2] | [3] | [4] | [6] | [7] | [10] | [8]

Cc1ccc(C(C)C)cc1
inactive: [9] | [1] | [2] | [3] | [4] | [5] | [6] | [7] | [10] | [8]

O=C1O[C@H]([C@@H](O)CO)C(O)=C1O
active: [9] 35.9 µM
inactive: [9] | [1] | [2] | [3] | [4] | [7]
